Laboratory results as given in paper PMC3820963, “The RNA Binding Protein RBM38 (RNPC1) Regulates Splicing during Late Erythroid Differentiation”.

Target: T1, Rbm38-FF (Mus musculus, UniProt Q62176 1-237)
T1 sequence: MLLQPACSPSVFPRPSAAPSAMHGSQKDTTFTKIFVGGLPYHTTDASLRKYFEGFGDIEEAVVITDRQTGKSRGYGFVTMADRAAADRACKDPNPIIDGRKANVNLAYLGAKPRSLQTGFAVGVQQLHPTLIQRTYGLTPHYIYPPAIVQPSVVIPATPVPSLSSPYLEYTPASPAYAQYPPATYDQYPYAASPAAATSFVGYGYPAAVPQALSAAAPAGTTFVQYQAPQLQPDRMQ
Experiment: SELEX-Seq; 16 mM HEPES pH 7.9, 150 mM KCl, 2 mM MgCl2, 60 uM EDTA, 1 mM DTT, 6% glycerol, 0.01 ug/uL heparin, 0.15 mM PMSF, 0.2 U/uL SUPERase-In, room temperature, 30 min; high values mean tight binding
Conditions: protein: recombinant; tags: C-terminal 2xFLAG with TEV remnant (SBP removed by TEV cleavage); ssRNA

Sequence	binding signal
UGUGGUG	0.00628 fraction of reads
GCGUGUG	0.00853 fraction of reads
GGCGUGU	0.00692 fraction of reads
AUGUGUG	0.00771 fraction of reads
GGUGUGG	0.00694 fraction of reads
CGGUGUG	0.00653 fraction of reads
UGCGUGU	0.00637 fraction of reads
GUGUGUC	0.00739 fraction of reads
UUUGUGU	0.00629 fraction of reads
GUGUGUU	0.0136 fraction of reads
GGUGUGU	0.0109 fraction of reads
GUGCGUG	0.0063 fraction of reads
GUGUUGU	0.00863 fraction of reads
GUGUGGU	0.00929 fraction of reads
UGUGUGG	0.00894 fraction of reads
GUUGUGU	0.00961 fraction of reads
UGGUGUG	0.00917 fraction of reads
UGUGUUU	0.00792 fraction of reads

Sequence	binding signal
UGUGUUG	0.00826 fraction of reads
CGUGUGU	0.01 fraction of reads
GUGUGUG	0.016 fraction of reads
GUGUUUG	0.00702 fraction of reads
GUUUGUG	0.00579 fraction of reads
UUGUGUG	0.00989 fraction of reads
UGUGUGU	0.0159 fraction of reads
GAGUGUG	0.00663 fraction of reads
AGUGUGU	0.0103 fraction of reads
GUGGUGU	0.00782 fraction of reads
GGGUGUG	0.0067 fraction of reads
GUGUGGG	0.00755 fraction of reads
GUGUGCG	0.00564 fraction of reads
UGUUGUG	0.00859 fraction of reads
UGUGUGC	0.00732 fraction of reads
UUGUGUU	0.00601 fraction of reads
CAGUGUG	0.00615 fraction of reads
GUGUGUA	0.00612 fraction of reads
